Compounds with a hit are over-represented: about 4.7% of the library has one in this group of screens.
SUMO HTRF inh = inhibitors of human SUMOylation (UBC9); HTRF SUMOylation assay, SAE1/SAE2 + UBC9, in vitro; AID 2006; 0.36% of 290,000 active; inhibition, % at 35 µM; in the data active means inhibition above about 50%, passing the limit was not always enough; inconclusive means no clear call, values can overlap the other calls
PABP polyA inh = PABP-poly(A) binding inhibition; inhibition, % at 35 µM; 1% of 290,000 active; PABP-poly(A) RNA binding, fluorescence polarization; P11940;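 further: calls also rest on retests at 20 µM and on dose response follow-up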
Target sequence (P11940 whole entry, looked up): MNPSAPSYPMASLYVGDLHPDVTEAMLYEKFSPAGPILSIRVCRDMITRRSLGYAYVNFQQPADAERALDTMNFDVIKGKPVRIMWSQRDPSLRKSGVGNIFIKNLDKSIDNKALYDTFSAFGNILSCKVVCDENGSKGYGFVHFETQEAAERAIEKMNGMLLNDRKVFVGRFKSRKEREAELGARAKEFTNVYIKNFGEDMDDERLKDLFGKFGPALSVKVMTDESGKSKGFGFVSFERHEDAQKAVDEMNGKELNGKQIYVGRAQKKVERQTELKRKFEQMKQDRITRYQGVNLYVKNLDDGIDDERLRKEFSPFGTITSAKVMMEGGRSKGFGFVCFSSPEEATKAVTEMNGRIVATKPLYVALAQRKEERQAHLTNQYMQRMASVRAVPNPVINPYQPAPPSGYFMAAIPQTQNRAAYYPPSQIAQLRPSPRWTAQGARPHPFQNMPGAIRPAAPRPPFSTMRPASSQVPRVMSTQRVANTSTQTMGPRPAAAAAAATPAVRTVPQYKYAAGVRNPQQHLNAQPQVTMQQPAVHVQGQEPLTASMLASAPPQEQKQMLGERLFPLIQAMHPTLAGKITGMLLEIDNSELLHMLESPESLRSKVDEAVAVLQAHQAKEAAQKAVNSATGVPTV
ALR inh = inhibitors of human sulfhydryl oxidase ALR. P55789. purified ALR, DTT oxidation, H2O2 HRP-luminol luminescence. inhibition, % (no concentration beside the values). 3.8% of 290,000 active. AID 485317;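 active means mean replicate inhibition above about 79%, with every replicate also reaching it, limit read from the data; inconclusive means only one of the two criteria met; inactive means mean below limit and not every replicate reaching it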
eIF4H inh = inhibitors of RNA binding by human eIF4H; inhibition, % at 35 µM; 0.94% of 290,000 active; eIF4H fluorescence polarization binding assay; Q15056;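 further: calls also rest on retests at 20 µM and on dose response follow-up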
MLLE-PAM2 inh = blocks PAM2 peptide binding to the PABP1 MLLE domain; inhibition, % at 20 µM; 0.36% of 360,000 active; AID 588489; GST-MLLE / FITC-PAM2 fluorescence polarization; P11940; in the data active means inhibition above about 35%, passing the limit was not always enough
Efflux pump inh = antifungal efflux pump inhibition, Nile Red retention; inhibition, % at 10 µM; 0.44% of 330,000 active; S. cerevisiae Candida pump triplex;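 active means plate passing quality check with inhibition over a set limit, or well fluorescence over plate mean plus 4 SD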;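 further: Nile Red retained in pooled yeast measured as flow cytometry median fluorescence; higher means more Nile Red kept so more efflux inhibition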
Of the large screens only hits and unclear results are named; the others gave an inactive call. Unless noted, how the calls were made is not given here.

O=C(c1ccc2ccccc2c1)N1CCOCC1	none (no result: SUMO HTRF inh, PABP polyA inh, eIF4H inh)
COc1ccc(O)c(/C=C(\C#N)C(=O)Nc2cccnc2)c1	ALR inh 98
COc1ccc(Cl)cc1CN1C(=O)C(Cc2ccccc2)ON=C1C (configuration not stated)	none (no result: SUMO HTRF inh, PABP polyA inh, ALR inh, eIF4H inh, Efflux pump inh)
COc1ccccc1NC(=O)CSc1nc2c(sc3ccccc32)c(=O)n1CCN(C)C	ALR inh 99
COc1ccc(C(=O)c2ccc(Cl)cc2)cc1	none (no result: ALR inh)
Nc1ccc(N2CCN(c3cccc(Cl)c3)CC2)cc1	none (no result: ALR inh)
Cc1cc(N2CCOCC2)c2c(N)c(C)cc(C)c2n1	ALR inh 99
CCCCCCSc1ccc([C@@H]2[C@@H]3C(=O)N(C)C(=O)[C@@H]3[C@]3(C(=O)OC)CCCCN23)cc1OC	none (no result: SUMO HTRF inh, PABP polyA inh, eIF4H inh)
c1ccc(CC2CCN(C3=Nc4cccc5cccc3c45)CC2)cc1	eIF4H inh 92
CCN1/C(=C/C=C/C=C/C=C/c2sc3ccccc3[n+]2CC)Sc2ccccc21	none
CCCCn1nc(C(=O)NCC2COc3ccccc3O2)c2ccccc2c1=O (configuration not stated)	none (no result: SUMO HTRF inh, PABP polyA inh, eIF4H inh)
COc1c(C)oc2cc(O)ccc2c1=O	SUMO HTRF inh 50.2, PABP polyA inh inconclusive
COc1ccc(Nc2nc(-c3ccccc3)nc3ccccc23)c(OC)c1	none
CC(C)=C1SC(N2CCN(c3ccc(Cl)cc3)CC2)=NC1=O	PABP polyA inh inconclusive
O=C1CC(c2ccco2)CC(O)=C1C=Nc1cc(Cl)cc(Cl)c1 (configuration not stated)	none
Cc1ccc(C(=O)NCC(=O)NC23CC4CC(CC(C4)C2)C3)cc1	none
O=C(N/N=C/c1ccc([N+](=O)[O-])o1)c1cc(-c2ccncc2)nc2ccccc12	PABP polyA inh 20, eIF4H inh 68
COc1ccc(CCOC(=O)c2ccc(NC(=O)CC#N)cc2)cc1	ALR inh 89
COc1ccc(-n2c(-c3cnccn3)n[nH]c2=S)cc1	ALR inh 90.3
COc1ccc(CCn2c(O)cc3nn(-c4nc5ccccc5s4)c(=O)c-3c2C)cc1	SUMO HTRF inh 63, PABP polyA inh 64, eIF4H inh 68
CCOC(=O)CNc1nnc(SCC(=O)OCC)[nH]c1=O	ALR inh 100, MLLE-PAM2 inh 46
Cc1ccccc1-c1nc(CS(=O)CC(=O)NCc2ccccc2)c(C)o1 (configuration not stated)	ALR inh 97.9
COc1cccc(-c2nn3c(-c4ccco4)nnc3s2)c1	ALR inh 94.4
O=C(NCc1cccnc1)c1ccc(COc2ccccc2Cl)cc1	ALR inh 98
Cc1ccc(N=Cc2ccc(O)cc2O)cc1F	PABP polyA inh 67, eIF4H inh 54
COCCNC(=S)N(CCc1c(C)[nH]c2ccccc12)Cc1ccco1	ALR inh 87
COCOCCn1cc(CN2CCS(=O)(=O)N(Cc3ccc(-c4ccc(OC)c(OC)c4)cc3)C(C)C2=O)nn1 (configuration not stated)	none (no result: SUMO HTRF inh, PABP polyA inh, ALR inh, eIF4H inh, Efflux pump inh)
CCOc1cc(Br)ccc1S(=O)(=O)N1CCC(C(N)=O)CC1	PABP polyA inh 103.7, eIF4H inh active
O=C(NCc1ccco1)c1cc2cc(Br)ccc2o1	ALR inh 98
CC(=O)Nc1ccc(S(=O)(=O)NCCC(=O)NNC(=O)c2ccccc2O)cc1	none (no result: SUMO HTRF inh, PABP polyA inh, eIF4H inh)
COc1cccc(N2CCN(Cc3nc4scc(-c5ccccc5)c4c(=O)[nH]3)CC2)c1	PABP polyA inh 70, eIF4H inh 79
COc1cc2oc(-c3ccc(O)cc3)cc(=O)c2c(OC)c1O	none (no result: ALR inh, Efflux pump inh)
O=C(NCc1cc(C(F)(F)F)cc(C(F)(F)F)c1)c1cc(-c2cc(F)ccc2OCC2CCCO2)n[nH]1 (configuration not stated)	none (no result: SUMO HTRF inh, PABP polyA inh, ALR inh, eIF4H inh, Efflux pump inh)
Cc1nc2ccc(NC(=O)c3ccc(C)c(S(=O)(=O)N4CCOCC4)c3)cc2s1	none (no result: SUMO HTRF inh, PABP polyA inh, eIF4H inh)
Cc1cc(/C=C2\SC(=S)NC2=O)c(C)n1-c1cccc(O)c1	PABP polyA inh inconclusive, eIF4H inh inconclusive, Efflux pump inh 0.8
Cc1ccn2cc(-c3cccc(NS(C)(=O)=O)c3)nc2c1	ALR inh 97
COc1ccc(CC(=O)N/N=C(/C)CC(=O)N(C)c2ccccc2)cc1	none
Cc1nc2c(=O)[nH]n(C)c2nc1C	none (no result: SUMO HTRF inh, PABP polyA inh, ALR inh, eIF4H inh, Efflux pump inh)
Cc1ccc(OCCCC(=O)N(C)CC(=O)Nc2c(C)cccc2C)cc1	none (no result: SUMO HTRF inh, PABP polyA inh, ALR inh, eIF4H inh, Efflux pump inh)
O=C1C2=C(CCCC2)C(=O)N1CNc1ccccc1	none
Cc1ccc(NC2CCCN(C(=O)c3nonc3C)C2)cc1C (configuration not stated)	none (no result: SUMO HTRF inh, PABP polyA inh, ALR inh, eIF4H inh, Efflux pump inh)
CCc1ccc(/C=C/C(=O)c2cc(Br)ccc(=O)c2O)cc1	none
COc1cc(NC(=O)CNC(=O)Cn2cnc3sc(C)c(C)c3c2=O)cc(OC)c1OC	none (no result: SUMO HTRF inh, PABP polyA inh, ALR inh, eIF4H inh, Efflux pump inh)
CN(C)CCNC(=O)C(=O)NCC(c1ccc2c(c1)OCO2)N1CCN(c2ccc(F)cc2)CC1 (configuration not stated)	ALR inh 99
O=C(Nc1ccc(-n2nncc2-c2ccco2)cc1)c1cc2ccccc2oc1=O	eIF4H inh 61 (no result: SUMO HTRF inh, ALR inh)
CC(C)C[C@@H](CN)NC(=O)c1nc[nH]c1C(=O)N[C@@H](C)C(=O)CNC[C@H](CC(C)C)NC(=O)c1nc[nH]c1C(=O)N[C@@H](Cc1ccccc1)C(=O)O	none (no result: SUMO HTRF inh, PABP polyA inh, ALR inh, eIF4H inh, Efflux pump inh)
Cc1ccc(-c2nc3ncccn3c2Nc2ccccc2C)o1	PABP polyA inh inconclusive, ALR inh 98.1
Cc1cc(-c2n[nH]c(=S)n2-c2ccccc2C)cs1	eIF4H inh active
Cc1ccc(NC(=S)Nc2ccc(Cl)c(Cl)c2)c(OC(F)F)c1	none
COCCNC(=O)CS(=O)Cc1nc(-c2ccccc2C)oc1C (configuration not stated)	ALR inh 98.4
O=C(Nc1ccc(N2CCOCC2)cc1N1CCOCC1)c1cccs1	ALR inh 78.3
c1cc2c3c(cccc3c1)C(N1CCOCC1)=N2	PABP polyA inh 47
COc1ccc(NC(=O)CSc2nccn2Cc2ccco2)cc1	ALR inh 98.8
Cc1c(C(=O)OCC(C)C)[nH]c2c1C(=O)CC(c1ccco1)C2 (configuration not stated)	none
Cc1[nH]c(=O)[nH]c(=O)c1S(=O)(=O)N1CCN(c2ccccc2F)CC1	none
O=C(O)/C=C/C(=O)N1CCN(S(=O)(=O)c2cc(C(F)(F)F)ccc2Cl)CC1	PABP polyA inh 69.0, eIF4H inh 2.1
CC1CCN(S(=O)(=O)c2cccc(-c3csc(-c4cccnc4)n3)c2)CC1	none
CN(C(=O)c1cccc(NC(=O)Cc2ccc(NC(=O)C3CCCN(C(=O)C4CCCCC4)C3)cc2)c1)C1CCC1 (configuration not stated)	none (no result: SUMO HTRF inh, PABP polyA inh, ALR inh, eIF4H inh, Efflux pump inh)
Cn1cc(-c2nnnn2-c2cccc(C(F)(F)F)c2)c(C(F)(F)F)n1	none
Cc1ccc(C2(C)NC(=O)N(CC(=O)NCCN3C(=O)S/C(=C\c4cccnc4)C3=O)C2=O)cc1 (configuration not stated)	none (no result: SUMO HTRF inh, PABP polyA inh, ALR inh, eIF4H inh, Efflux pump inh)
Cc1nc2ccccn2c1-c1ccnc(=S)[nH]1	ALR inh 99.6
